Data from the supplement of paper PMC12350171.
Counter-ions that a name gives are not always drawn. A number with no mark means an inactive call.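 The calls were made as follows: active = AUC significantly below DMSO controls by Student t-fit with adjusted P under 0.01; inactive = not significantly reduced.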

Each molecule was assayed on Haemophilus parainfluenzae (assay: growth AUC normalised to DMSO control (fraction of control); higher = less growth inhibition, active = hit call of the paper). Conditions: 20 µM.
Outline: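 For the AUC endpoint, growth curves were integrated by the trapezoidal rule up to the exponential-to-stationary transition and normalised to DMSO controls on the same plate. The curves came from OD578 readings taken hourly for 24 h, in three biological replicates. Pathogens had been passaged anaerobically twice and inoculated at an OD578 of 0.01 into pre-reduced mGAM plates carrying 20 μM compound and 1% DMSO, sealed with breathable membranes. Medium for Haemophilus parainfluenzae also contained hemin and NAD.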

Structure (SMILES) | growth AUC normalised to DMSO control
COc1ccc(CC(C)NCC(O)c2ccc(O)c(NC=O)c2)cc1 (configuration not stated) [Formoterol fumarate] | 1.09
Cc1onc(-c2c(F)cccc2Cl)c1C(=O)N[C@@H]1C(=O)N2[C@@H]1SC(C)(C)[C@@H]2C(=O)O [Flucloxacillin sodium] | 0.944
CCCCc1nc(Cl)c(CO)n1Cc1ccc(-c2ccccc2-c2nnn[nH]2)cc1 [Losartan] | 1.45
O=C(NCC(O)CO)c1c(I)c(C(=O)NCC(O)CO)c(I)c(N(CCO)C(=O)CO)c1I (configuration not stated) [Ioversol] | 1.06
COC(c1ccccc1)(c1ccccc1)[C@H](Oc1nc(C)cc(C)n1)C(=O)O [Ambrisentan] | 1.05
N=C(N)c1ccc(OCCCCCOc2ccc(C(=N)N)cc2)cc1 [Pentamidine isethionate] | 0.946
O=S(=O)(O)c1cc(O)ccc1O [Ethamsylate diethylammonium salt] | 0.98
CC(=O)OCC(CCn1cnc2cnc(N)nc21)COC(C)=O [Famciclovir] | 1.02
CN(C(=O)CN(CCO)CC(=O)N(C)C(C)(C)Cc1ccccc1)C(C)(C)Cc1ccccc1 [Oxethazaine] | 0.737
C[C@@H](O)[C@H]1C(=O)N2C(C(=O)O)=C(S[C@@H]3CN[C@H](C(=O)N(C)C)C3)[C@H](C)[C@H]12 [Meropenem] | 0.283 (active)
C#C[C@]1(O)CC[C@H]2[C@@H]3CCC4=Cc5oncc5C[C@]4(C)[C@H]3CC[C@@]21C [Danazol] | 0.908
O=c1[nH]cnc2c1ncn2[C@H]1CC[C@@H](CO)O1 [Didanosine] | 1.03
CC(=O)Oc1cc(C(C)C)c(OCCN(C)C)cc1C [Moxisylyte hydrochoride] | 0.995
Nc1nc2n[nH]nc2c(=O)[nH]1 [Azaguanine-8] | 0.992
COc1cc2nc(N3CCN(C(=O)c4ccco4)CC3)nc(N)c2cc1OC [Prazosin hydrochloride] | 0.981
Cc1ccc(Cl)c(Nc2ccccc2C(=O)O)c1Cl [Meclofenamic acid sodium salt monohydrate] | 0.94

Structure (SMILES) | growth AUC normalised to DMSO control
CCCN[C@H]1CCc2nc(N)sc2C1 [Pramipexole dihydrochloride] | 0.985
C[C@@H](O[C@H]1OCCN(Cc2n[nH]c(=O)[nH]2)[C@H]1c1ccc(F)cc1)c1cc(C(F)(F)F)cc(C(F)(F)F)c1 [Aprepitant] | 0.941
C[C@]12CC[C@@H]3c4ccc(O)cc4CC[C@H]3[C@@H]1CC[C@@H]2O [Estradiol-17 beta] | 1
CCc1ccc(CCOc2ccc(CC3SC(=O)NC3=O)cc2)nc1 (configuration not stated) [Pioglitazone] | 0.955
CC(C)(Oc1ccc(Cl)cc1)C(=O)O [Clofibric acid] | 0.908
CNCCc1ccccn1 [Betahistine mesylate] | 0.962
CC(N)C12CC3CC(CC(C3)C1)C2 (configuration not stated) [Rimantadine hydrochloride] | 0.933
Cc1nccn1CC1CCc2c(c3ccccc3n2C)C1=O (configuration not stated) [Ondansetron hydrochloride] | 1.07
C#C[C@]1(O)CC[C@H]2[C@@H]3CCC4=CC(=O)CC[C@@H]4[C@H]3CC[C@@]21CC [(D-) Norgestrel] | 0.969
C#CCN(C)Cc1ccccc1 [Pargyline hydrochloride] | 0.979
O=C(c1ccccc1)c1ccc2n1CCC2C(=O)O (configuration not stated) [Ketorolac tromethamine] | 0.972
O=C(O)CN(CCN(CC(=O)O)CC(=O)O)CCN(CC(=O)O)CC(=O)O [Pentetic acid] | 1.02
CC(C)NCC(O)c1ccc(O)c(O)c1 (single isomer, unassigned; (-)) [(-) Isoproterenol hydrochloride] | 1.03
c1coc(CNc2ncnc3[nH]cnc23)c1 [Kinetin] | 1.01
CC1=Nc2ccc(Cl)cc2S(=O)(=O)N1 [Diazoxide] | 1.05
Fc1ccc(C(c2ccc(F)cc2)N2CCN(C/C=C/c3ccccc3)CC2)cc1 [Flunarizine dihydrochloride] | 0.97
